Assay results taken from PubChem BioAssay (Tox21).
“And” between values parts separate entries of the source, which are not always exact repeats. Equal entries are not always repeated. Results filed as inconclusive are left out. A call without a number means that no potency is given here. Values without a mark were called inactive. The source made the active and inactive calls. Calls follow the shape of the dose curve; as a rule, active = well fitted cell-killing curve with a large enough effect in the repeat runs; inconclusive = weak or mixed curves, or effect the other way; inactive = no such curve, though single readings can be large or run the other way.

Assay: qHTS assay to identify small molecule antagonists of the peroxisome proliferator-activated receptor gamma (PPARg) signaling pathway - cell viability counter screen (AID 743194); also: nearly all actives have a fitted effect of over 55% in size
Settings: PPARg-bla HEK293H viability, CellTiter-Glo luminescence, 17 h; Potency: co-treated with 50 nM rosiglitazone unless noted; series mostly up to 62.6 µM
Source text: U.S. Tox21 Program National Center for Advancing Translational Sciences [NCATS] NIH Chemical Genomics Center [NCGC] U.S. Environmental Protection Agency [EPA] National Institutes of Environmental Health Sciences [NIEHS] National Toxicology Program [NTP] U.S. Food and Drug Administration [FDA] Tox21 Assay Overview: The peroxisome proliferator-activated receptors (PPARs) are lipid-activated transcription factors of the nuclear receptor superfamily with three distinct subtypes namely PPAR alpha, PPAR delta (also called PPAR beta) and PPAR gamma (PPARg). All these subtypes heterodimerize with Retinoid X receptor (RXR) and these heterodimers regulate transcription of various genes. PPAR-gamma receptor (glitazone receptor) is involved in the regulation of glucose and lipid metabolism. To identify the compounds that activate PPAR-gamma signaling, GeneBLAzer PPAR gamma UAS-bla HEK293H cell line (Invitrogen, Carlsbad, CA, USA) containing a beta-lactamase reporter gene under the control of an Upstream Activator Sequence (UAS) was used to screen the Tox21 compound library. The cytotoxicity of the Tox21 compound library against the PPARg-bla cell line was tested in parallel by measuring the cell viability using CellTiter-Glo assay in the same wells.
Tox21 Assay Protocol Summary: PPARg-bla cells were dispensed at 3000 cells/5uL/well in 1536-well black wall/clear bottom plates using a Multidrop Combi (Thermo Fisher Scientific, Waltham, MA) dispenser. After the assay plates were incubated at 37 C and 5% CO2 for 5 h, 23 nL of compounds dissolved in DMSO, positive controls or DMSO only was transferred to the assay plate by a Pintool station (Kalypsys, San Diego, CA), followed by addition of 1ul Rosiglitazone (50 nM, final concentration in the wells). The assay plates were incubated at 37 C for 17 h, and then 1 uL of LiveBLAzerTM B/G FRET substrate was added using a Bioraptr Flying Reagent Dispenser (FRD) workstation (Beckman Coulter, Indianapolis, IN, USA). The assay plates were incubated at room temperature for 1 h and fluorescence intensity was measured by an Envision plate reader (PerkinElmer, Shelton, CT). For cell viability readout that measures cytotoxicity, 4 ul/well of CellTiter-Glo reagent was added into the assay plates using a Flying Reagent Dispenser. After 30 min incubation at room temperature, the luminescence intensity in the plates was measured using a ViewLux plate reader (PerkinElmer).
Potency is read from the fitted curve at half-maximal effect.

| Structure (SMILES) | Potency | activity change, negative = cytotoxicity |
| --- | --- | --- |
| CC(C)C(Nc1ccc(C(F)(F)F)cc1Cl)C(=O)OC(C#N)c1cccc(Oc2ccccc2)c1 (stereo not given) | inactive |  |
| O=C(N[C@@H]1N=C(c2ccccc2F)c2cccc3c2N(CC3)C1=O)c1cc2ccccc2[nH]1 | inactive |  |
| Oc1cccc(Cl)c1Cl | inactive |  |
| CC1(C)C(C=C(Cl)Cl)C1C(=O)OC(C#N)c1ccc(F)c(Oc2ccccc2)c1 (stereo not given) | inactive |  |
| CCN(CC)CCN1C(=O)CN=C(c2ccccc2F)c2cc(Cl)ccc21 | inactive |  |
| CCOP(=S)(NC(C)C)Oc1ccccc1C(=O)OC(C)C (stereo not given) | inactive |  |
| [Cl-].[Cl-].[Sn+2] | inactive |  |
| C1=CCC=C1 | inactive |  |
| Nc1nc(N)c(N)c(N)n1 | inactive |  |
| Cc1ccc2cc3c(ccc4ccccc43)c3c2c1CC3 | inactive |  |
| Fc1ccc(C(OCCN2CCN(CCCc3ccccc3)CC2)c2ccc(F)cc2)cc1 | 16.8 µM (active) |  |
| CN | inactive |  |
| ClC1=C(Cl)[C@]2(Cl)[C@H]3[C@H]([C@@H]4C=C[C@H]3C4)[C@@]1(Cl)C2(Cl)Cl | 49 µM (active) |  |
| O=NN(CCO)CCO | inactive |  |
| [O]=[Cr](=[O])([OH])[O][Cr](=[O])(=[O])[OH] | 3.93 µM (active) and 7.74 µM (active) |  |
| Cc1cccc(Cc2cnc[nH]2)c1C | inactive |  |
| Cc1nn(-c2cc(NS(C)(=O)=O)c(Cl)cc2Cl)c(=O)n1C(F)F | inactive |  |
| CCCCC/C=C\C/C=C\C/C=C\C/C=C\CCCC(=O)NCC(=O)O | inactive |  |
| CC(=O)[O-].CC(=O)[O-].O.O.[Zn+2] | inactive |  |
| CCCCCON=O | inactive |  |

| Structure (SMILES) | Potency | activity change, negative = cytotoxicity |
| --- | --- | --- |
| CN(C)CCc1c[nH]c2ccccc12 | inactive |  |
| CC(=O)[O-].CC(=O)[O-].CC(=O)[O-].[Cr+3] | inactive |  |
| CCC(C)Nc1c([N+](=O)[O-])cc(C(C)(C)C)cc1[N+](=O)[O-] (stereo not given) | inactive |  |
| Cc1cnc2c(C(=O)O)c(Cl)ccc2c1 | inactive |  |
| Nc1nc(N)nc(Cl)n1 | inactive |  |
| CCOP(=O)(Sc1ccccc1)Sc1ccccc1 | inactive |  |
| COP(=S)(NC(C)C)Oc1ccc(C)cc1[N+](=O)[O-] (stereo not given) | inactive |  |
| ClCBr | inactive |  |
| [Cl][Hg][c]1ccccc1 | 0.776 µM (active) |  |
| CO/N=C(/C1=NOCCO1)c1ccccc1Oc1ncnc(Oc2ccccc2Cl)c1F | inactive |  |
| C=C(C)C(=O)[O][Sn]([CH2]CCC)([CH2]CCC)[CH2]CCC | 0.549 µM (active) |  |
| CC(=O)[O][Sn]([c]1ccccc1)([c]1ccccc1)[c]1ccccc1 | 0.138 µM (active) |  |
| OCC(Br)CBr (stereo not given) | inactive |  |
| CCOP(=S)(OCC)Oc1cc(C)nc(N(CC)CC)n1 | inactive |  |
| c1ccc2c(c1)cc1ccc3cccc4ccc2c1c34 | inactive |  |
| CC1CCCC1 | inactive |  |
| Clc1c(Cl)c(Cl)c(Cl)c(Cl)c1Cl |  | -5.6% [at 5.95 µM, co-treated with 50 nM rosiglitazone] |
| O=C1C2(Cl)C3(Cl)C4(Cl)C(Cl)(Cl)C5(Cl)C3(Cl)C1(Cl)C5(Cl)C24Cl (stereo not given) | 38.3 µM (active) |  |
| O.O.O.O.O.O.O=S(=O)([O-])[O-].[Ni+2] | inactive |  |
| O=C(O)CCCCCCNC1c2ccccc2CCc2ccccc21 | inactive |  |
